In the supplement of paper PMC6555819:

How the values were obtained:
Assay in all cases: PBM binding z-score (relative to random genomic background probes); higher = stronger binding; sequences stand for … in GC…GCGATTGACAGCGTAGAATGAAGG
[1] = system: FXR:RXRa (NR concentration 270 nM, RXRa partner concentration 90 nM)
How it was run: (§1)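 Random background probes are the reference for binding z-scores. These scores derive from regression-normalized fluorescence on custom Agilent 4×180K protein-binding microarrays incubated 1 h with ligand-free nuclear receptor dimers. Binding was detected with antibodies against each partner (one per run).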

[2] = system: LXRa:RXRa (NR concentration 270 nM, RXRa partner concentration 90 nM)
How it was run: as §1

[3] = system: LXRa homodimer (NR concentration 270 nM)
How it was run: as §1

[4] = system: LXRb:RXRa (NR concentration 270 nM, RXRa partner concentration 90 nM)
How it was run: as §1

[5] = system: LXRb homodimer (NR concentration 270 nM)
How it was run: as §1

[6] = system: PPARa:RXRa (NR concentration 270 nM, RXRa partner concentration 90 nM)
How it was run: as §1

[7] = system: PPARg:RXRa (NR concentration 180 nM, RXRa partner concentration 90 nM)
How it was run: as §1

[8] = system: PPARg:RXRa 270nM:90nM, anti-RXR (NR concentration 270 nM, RXRa partner concentration 90 nM)
How it was run: as §1

[9] = system: PPARg:RXRa 30nM:10nM, anti-RXR (NR concentration 30 nM, RXRa partner concentration 10 nM)
How it was run: as §1

[10] = system: PPARg:RXRa 90nM:30nM, anti-RXR (NR concentration 90 nM, RXRa partner concentration 30 nM)
How it was run: as §1

TAGCCTAGGTCATATCGGGCCAGTATACGCTATA
PBM binding z-score [1]: 4.12 | PBM binding z-score [2]: 3.82 | PBM binding z-score [3]: 0.583 | PBM binding z-score [4]: 2.59 | PBM binding z-score [5]: 0.744 | PBM binding z-score [6]: 3.14 | PBM binding z-score [7]: 1.53 | PBM binding z-score [8]: 1.61 | PBM binding z-score [9]: 0.227 | PBM binding z-score [10]: 0.981

AGAACAAGGGCACGCTGAGTTGATAGCAGAGTAG
PBM binding z-score [1]: 0.401 | PBM binding z-score [2]: 0.296 | PBM binding z-score [3]: -0.369 | PBM binding z-score [4]: -0.0707 | PBM binding z-score [5]: -0.878 | PBM binding z-score [6]: 1.38 | PBM binding z-score [7]: 1.28 | PBM binding z-score [8]: 0.671 | PBM binding z-score [9]: 0.364 | PBM binding z-score [10]: 0.255

CCGACTGGGTCAGAAAGGTTACCATACCATCCGG
PBM binding z-score [1]: 1.8 | PBM binding z-score [2]: 1.62 | PBM binding z-score [3]: -0.0382 | PBM binding z-score [4]: 1.61 | PBM binding z-score [5]: -0.767 | PBM binding z-score [6]: 3.21 | PBM binding z-score [7]: 3.13 | PBM binding z-score [8]: 3.2 | PBM binding z-score [9]: 0.873 | PBM binding z-score [10]: 2.2

CAAACTAGGTCAAGAGGTCTAAGTCCGCTTCCCG
PBM binding z-score [1]: 3.48 | PBM binding z-score [2]: 2.8 | PBM binding z-score [3]: 0.46 | PBM binding z-score [4]: 1.7 | PBM binding z-score [5]: -0.0852 | PBM binding z-score [6]: 4.97 | PBM binding z-score [7]: 7.75 | PBM binding z-score [8]: 6.93 | PBM binding z-score [9]: 4.73 | PBM binding z-score [10]: 6.71

TAGCCTAGGTGATGGGCCAGTATACCACGCGAAC
PBM binding z-score [1]: -0.85 | PBM binding z-score [2]: -0.73 | PBM binding z-score [3]: -0.59 | PBM binding z-score [4]: -0.909 | PBM binding z-score [5]: -0.955 | PBM binding z-score [6]: -0.386 | PBM binding z-score [7]: 0.501 | PBM binding z-score [8]: 0.427 | PBM binding z-score [9]: -0.547 | PBM binding z-score [10]: -0.0568

CCAGACAGGTGAGAGGTAACTCAGTCTGGTACGC
PBM binding z-score [1]: -0.0103 | PBM binding z-score [2]: 0.206 | PBM binding z-score [3]: -0.48 | PBM binding z-score [4]: 0.237 | PBM binding z-score [5]: -0.589 | PBM binding z-score [6]: 1.97 | PBM binding z-score [7]: 2.93 | PBM binding z-score [8]: 4.15 | PBM binding z-score [9]: 1.95 | PBM binding z-score [10]: 3.82

TCATATAGGTAAATGCTAGGTGAAAGGCCGATCT
PBM binding z-score [1]: 0.626 | PBM binding z-score [2]: 1.07 | PBM binding z-score [3]: 0.239 | PBM binding z-score [4]: 0.994 | PBM binding z-score [5]: 0.0512 | PBM binding z-score [6]: 1.93 | PBM binding z-score [7]: 1.81 | PBM binding z-score [8]: 3.17 | PBM binding z-score [9]: 3.62 | PBM binding z-score [10]: 3.95

GCGACTGGGGCAAAGCAGGTTACCTTAAGGTTGG
PBM binding z-score [1]: 0.232 | PBM binding z-score [2]: 0.16 | PBM binding z-score [3]: -0.422 | PBM binding z-score [4]: 0.247 | PBM binding z-score [5]: -0.607 | PBM binding z-score [6]: 1.31 | PBM binding z-score [7]: 0.947 | PBM binding z-score [8]: 1.35 | PBM binding z-score [9]: -0.661 | PBM binding z-score [10]: 0.437

TCTTGTAGATCAGCAGGTTTAGAAAGCTGGCCAA
PBM binding z-score [1]: -0.241 | PBM binding z-score [2]: -0.13 | PBM binding z-score [3]: -0.52 | PBM binding z-score [4]: 0.0239 | PBM binding z-score [5]: -0.59 | PBM binding z-score [6]: 0.117 | PBM binding z-score [7]: -0.901 | PBM binding z-score [8]: 0.915 | PBM binding z-score [9]: 2.13 | PBM binding z-score [10]: 1.23

GATACAGGGTCAGCTAGAGGCAAGAGTATGGAAA
PBM binding z-score [1]: 4.32 | PBM binding z-score [2]: 2.35 | PBM binding z-score [3]: -0.297 | PBM binding z-score [4]: 2.33 | PBM binding z-score [5]: -0.0863 | PBM binding z-score [6]: 4.69 | PBM binding z-score [7]: 3.78 | PBM binding z-score [8]: 3.19 | PBM binding z-score [9]: 0.625 | PBM binding z-score [10]: 1.71

CCTGACAGGTGAGAAGGTAACTCAGCCTCGATTA
PBM binding z-score [1]: -0.00915 | PBM binding z-score [2]: 0.102 | PBM binding z-score [3]: -0.219 | PBM binding z-score [4]: -0.0265 | PBM binding z-score [5]: -0.779 | PBM binding z-score [6]: 0.763 | PBM binding z-score [7]: 0.404 | PBM binding z-score [8]: 0.701 | PBM binding z-score [9]: -0.205 | PBM binding z-score [10]: 0.257

CGAACTACGTCATTGACAGGACAGTGAATAGTAA
PBM binding z-score [1]: -0.386 | PBM binding z-score [2]: -0.38 | PBM binding z-score [3]: -0.195 | PBM binding z-score [4]: -0.327 | PBM binding z-score [5]: -0.182 | PBM binding z-score [6]: -0.47 | PBM binding z-score [7]: 0.307 | PBM binding z-score [8]: -0.251 | PBM binding z-score [9]: -0.294 | PBM binding z-score [10]: -0.164

CTACCAAGGTGCACAAGGTCGTTGATTACTATTC
PBM binding z-score [1]: 0.933 | PBM binding z-score [2]: 1.22 | PBM binding z-score [3]: 0.723 | PBM binding z-score [4]: 1.74 | PBM binding z-score [5]: -0.173 | PBM binding z-score [6]: 1.69 | PBM binding z-score [7]: 0.548 | PBM binding z-score [8]: 0.538 | PBM binding z-score [9]: -0.186 | PBM binding z-score [10]: 0.246

TTACCAAGGTGAAAGGCCGTTGATGCACGCCTTG
PBM binding z-score [1]: 0.494 | PBM binding z-score [2]: 0.431 | PBM binding z-score [3]: -0.517 | PBM binding z-score [4]: 0.397 | PBM binding z-score [5]: -0.951 | PBM binding z-score [6]: 2.49 | PBM binding z-score [7]: 3.77 | PBM binding z-score [8]: 4.98 | PBM binding z-score [9]: 2.95 | PBM binding z-score [10]: 4.9

CGTCAAAGTTCAACTATGGTAACGTAAAGCACGC
PBM binding z-score [1]: 6.59 | PBM binding z-score [2]: 6.03 | PBM binding z-score [3]: 3.91 | PBM binding z-score [4]: 4.34 | PBM binding z-score [5]: 2.3 | PBM binding z-score [6]: 4.97 | PBM binding z-score [7]: 4.9 | PBM binding z-score [8]: 5.62 | PBM binding z-score [9]: 2.24 | PBM binding z-score [10]: 4.52

CGAACTAGGTCAGAACAGGACAGTGAGGGATGAT
PBM binding z-score [1]: 1.59 | PBM binding z-score [2]: 0.807 | PBM binding z-score [3]: -0.0765 | PBM binding z-score [4]: 0.315 | PBM binding z-score [5]: -0.376 | PBM binding z-score [6]: 2.96 | PBM binding z-score [7]: 5.04 | PBM binding z-score [8]: 4.45 | PBM binding z-score [9]: 1.74 | PBM binding z-score [10]: 3.43

TCTTGTAGAACAGCAGGTTAAGAAAGCTGGCCAA
PBM binding z-score [1]: -0.25 | PBM binding z-score [2]: -0.235 | PBM binding z-score [3]: -0.708 | PBM binding z-score [4]: -0.0015 | PBM binding z-score [5]: -0.898 | PBM binding z-score [6]: 0.675 | PBM binding z-score [7]: -0.134 | PBM binding z-score [8]: 1.17 | PBM binding z-score [9]: 2.2 | PBM binding z-score [10]: 1.9

TAGCCTAGGTCATTGGGTCAGTATAGTACGCATC
PBM binding z-score [1]: 4.85 | PBM binding z-score [2]: 4.31 | PBM binding z-score [3]: 1.59 | PBM binding z-score [4]: 3.21 | PBM binding z-score [5]: 0.907 | PBM binding z-score [6]: 4.58 | PBM binding z-score [7]: 5.28 | PBM binding z-score [8]: 5.07 | PBM binding z-score [9]: 1.89 | PBM binding z-score [10]: 3.99

AGAATGAGGTTATACCTAGATCAGGGAAGAAAGT
PBM binding z-score [1]: 1.65 | PBM binding z-score [2]: 1.87 | PBM binding z-score [3]: -0.0251 | PBM binding z-score [4]: 1.31 | PBM binding z-score [5]: -0.249 | PBM binding z-score [6]: 3.15 | PBM binding z-score [7]: 1.77 | PBM binding z-score [8]: 1.63 | PBM binding z-score [9]: 0.532 | PBM binding z-score [10]: 1.09

CCTACGGGGCCATCAGGTCATTGATATCAACGTT
PBM binding z-score [1]: 2.38 | PBM binding z-score [2]: 1.72 | PBM binding z-score [3]: 0.922 | PBM binding z-score [4]: 1.91 | PBM binding z-score [5]: -0.245 | PBM binding z-score [6]: 2.46 | PBM binding z-score [7]: 1.25 | PBM binding z-score [8]: 1.88 | PBM binding z-score [9]: 0.224 | PBM binding z-score [10]: 0.958

AGAATGAGGTTATACGTAGATCAGGGTAGAAAGT
PBM binding z-score [1]: 2.27 | PBM binding z-score [2]: 1.96 | PBM binding z-score [3]: 0.00674 | PBM binding z-score [4]: 1.65 | PBM binding z-score [5]: 0.246 | PBM binding z-score [6]: 3.21 | PBM binding z-score [7]: 2.08 | PBM binding z-score [8]: 2.36 | PBM binding z-score [9]: 0.669 | PBM binding z-score [10]: 1.22

TCTTGTCGATCAACAGGAGGTTAAGAAAGATCGA
PBM binding z-score [1]: 0.21 | PBM binding z-score [2]: 0.937 | PBM binding z-score [3]: 0.145 | PBM binding z-score [4]: 0.977 | PBM binding z-score [5]: -0.356 | PBM binding z-score [6]: 1.11 | PBM binding z-score [7]: -0.231 | PBM binding z-score [8]: 0.969 | PBM binding z-score [9]: 1.86 | PBM binding z-score [10]: 1.64

CCTATCAGGCCAGGGTCACTCAAGCATTTCGCTT
PBM binding z-score [1]: 2.19 | PBM binding z-score [2]: 1.74 | PBM binding z-score [3]: -0.264 | PBM binding z-score [4]: 2.23 | PBM binding z-score [5]: -0.67 | PBM binding z-score [6]: 3.33 | PBM binding z-score [7]: 0.918 | PBM binding z-score [8]: 1.93 | PBM binding z-score [9]: -0.162 | PBM binding z-score [10]: 0.886

CGTCAAAGTTCAACTAAAGTAACGTAAAGCACGC
PBM binding z-score [1]: 6.66 | PBM binding z-score [2]: 6.26 | PBM binding z-score [3]: 3.94 | PBM binding z-score [4]: 4.14 | PBM binding z-score [5]: 2.66 | PBM binding z-score [6]: 4.93 | PBM binding z-score [7]: 5 | PBM binding z-score [8]: 5.38 | PBM binding z-score [9]: 2.2 | PBM binding z-score [10]: 4.09
